The values below come from PubChem BioAssay AID2685 (National Center for Advancing Translational Sciences (NCATS), 2010).

Among all 320,000 compounds or so, about 2,100 (0.66%) were called active. About 53% were inconclusive and are not listed. Calls come from the whole dose curve; as a rule, active = well fitted inhibition curve with a large enough effect in the signal ratio, with a control signal flat (not every such curve was filed as active); inconclusive = small, poorly fitted or top-dose-only effect, or effect the other way, or a change in a side signal; inactive = flat fitted curve, though single readings scatter; the % refers to the signal ratio. What follows is part of a selection rich in actives, with near analogues and random picks from the rest.
Potency is the fitted concentration of half-maximal effect.

This test can be described thus: qHTS Assay for Lipid Storage Modulators in Drosophila S3 Cells.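 For cell number change: cells counted by Cell Tracker Red CMTPX staining in the red channel.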 For lipid storage change, negative = inhibition: % is set by controls: 0 for no effect and ±100 for the full control effect. The conditions noted are these: BODIPY lipid droplet fluorescence, 18-24 h, cells fed with added oleic acid; cell number change: measured here: cell count max response; series mostly up to 46.1 µM; lipid storage change, negative = inhibition: at the top concentration. The source says:
NIH Molecular Libraries Probe Production Centers Network [MLPCN] NIH Chemical Genomics Center [NCGC] MLPCN Grant: 1 R03 MH085686-01 Assay Submitter (PI): Beller, Mathias; Max-Planck-Institut fur Biophysikalische Chemie NCGC Assay Overview: Storing lipids as a reservoir for energy or the anabolism of elementary metabolites is a common feature of probably all cells and is conserved from bacteria to humans. The universal cellular lipid storage organelle is the so-called lipid storage droplet (LD). Although ubiquitous, LDs share a simple structure composed of a hydrophobic core that harbors the storage lipids, which is shielded by a droplet-specific phospholipid monolayer to which proteins are attached. The current model of LD biogenesis involves an incorporation of the lipid core into the membrane leaflets of the endoplasmic reticulum (ER) followed by a subsequent budding-like maturation of a LD, which ultimately pinches off. Once released, LD volume can increase by localized lipogenesis or fusion of existing droplet. Storage lipids are re-mobilized enzymatically by lipase activity. Lipase regulation in the adipocyte is heavily studied and involves multiple components including catecholamine signaling, the LD-associated proteins Perilipin and comparative gene identification (CGI-58) and at least two lipases named hormone sensitive lipase (HSL) and adipocyte triglyceride lipase (ATGL). LD regulation outside of the adipocyte is poorly understood and only few components are known. However, there is an urgent need to learn more about ectopic fat depots as mislocalized storage of lipids, for example in the liver or muscle, is an eminent health problem associated with insulin resistance or the metabolic syndrome. We developed a laser-scanning cytometer assay to enable 1,536-well screening and combined the results of the small molecules screen with an RNAi database based on lipid storage.
Triacsin C (Sigma-Aldrich T-4540), an inhibitor of long-chain fatty acyl CoA synthetase that blocks synthesis of triglycerides, was used as a positive control for lipid under-storage. A total of 23 nL of compound solution of different concentrations were transferred to the assay plates using a Kalypsys pin tool equipped with a 1,536-pin array containing 10-nL slotted pins (FP1S10, 0.457-mm diameter, 50.8 mm long; V&P Scientific). One microliter of oleic acid (400 uM) was added, and the plate was lidded with stainless steel rubber gasket lined lids containing pinholes. […] Fluorescence was detected by excitation of the fluorophores with a 488-nm laser on an Acumen Explorer (TTP Lab Tech). The total intensity in channel 2 (500-530 nm) reflected lipid droplet accumulation. Cells were detected using channel 3 (575-640 nm) with 5-um width and 100-um depth filters. The ratio of the number of objects in PMT channel 2 over the number of objects in PMT channel 3 was also calculated. Percent activity was computed relative to an internal control (100% inhibited lipid droplet deposition due to the presence of 20 uM Triacsin C), which was added to 32 wells/plate.
A general note: In qHTS, concentration-response curves come from the screen itself.
Turning to `O=C(NCCCN1CCOCC1)c1ccc2ccccc2c1`, the outcome was “inactive [at 0.0737 µM]”.
Turning to `COc1cccc(C2CC(C(F)(F)F)n3ncc(C(=O)O)c3N2)c1` (stereo not given), the “lipid storage change, negative = inhibition” value was 7.32% (inactive) and the cell number change came to -3.05%.
In the case of `CC(=O)c1c(C)[nH]c(C(=O)Nc2ccccn2)c1C`, the Potency was 29.1 µM (active) and the cell number change was -7.6%.
Take `Oc1ccc(/C=N/Nc2ccnc3cc(Cl)ccc23)c(O)c1`: the Potency was 29.1 µM (active) and the cell number change stood at -19.7%.
For `O=C1CC(c2ccccc2)CC(=NCCO)/C1=C(\O)CCCN1C(=O)c2ccccc2C1=O` (stereo not given), the molecule was called inactive and the cell number change was -9.46%.
For `CSC1=NCCN1S(=O)(=O)c1ccc2ccccc2c1`, the “lipid storage change, negative = inhibition” value is 3.31% (inactive) and the cell number change came to 1.31%.
Consider `C[C@H](NC(=O)c1nc[nH]c1C(=O)N[C@@H](C)C(=O)OC(C)(C)C)C(=O)OCc1ccccc1`, for which the “lipid storage change, negative = inhibition” value is -8.74% (inactive) and the cell number change turned out to be 0.898%.
Regarding `Cc1ccc(CSc2ncnc3c2cnn3-c2ccc(C)cc2)cc1`, the “lipid storage change, negative = inhibition” value is -9.41% (inactive) and the cell number change amounted to -6.49%.
For `c1ccc(-c2cn(C[C@H]3CC[C@@H]([C@@H]4CC[C@H](Cn5cc(-c6ccccc6)nn5)O4)O3)nn2)cc1`, the “lipid storage change, negative = inhibition” value was -0.0556% (inactive) and the cell number change is -7.49%.
On to `Cn1cc(S(=O)(=O)N2CCOCC2)cc1C(=O)Nc1ccc(Cl)cc1`, for which the outcome was inactive and the cell number change was determined as 5.48%.
Regarding `NC(=O)C1CCN(c2ccnc3cc(Cl)ccc23)CC1`, the “lipid storage change, negative = inhibition” value was -18.4% (inactive) and the cell number change was -7.1%.
As to `O=C(COc1ccc(Cl)cc1Cl)N/N=C/C1CC=CCC1` (stereo not given), the Potency was 1.84 µM (active) and the cell number change was -11.9%.
Take `CC1CCN(S(=O)(=O)c2ccc3c(c2)N(CC(=O)NCCN2C(C)CCCC2C)C(=O)CS3)CC1` (stereo not given): the result was inactive.
As for `O=C(NC(Cc1ccccc1)C(=O)O)/C(=C/c1ccccc1)NC(=O)c1ccccc1` (stereo not given), the “lipid storage change, negative = inhibition” value was -12.2% (inactive) and the cell number change is -7.82%.
For `CCOC(=O)C(NC(C)=O)(Nc1ccc(F)cc1)C(F)(F)F` (stereo not given) the same measures were -1.37% (inactive) and -0.408%.
Regarding `CCCSc1nnc(NC(=O)CSc2nc3[nH]c(=O)cc(O)c3s2)s1`, the result was inactive and the cell number change stood at -1.41%.
Turning to `CN(C)S(=O)(=O)Nc1cc(Cl)cc(Cl)c1`, the Potency is 18.4 µM (active) and the cell number change is -41.2%.
As for `CCN(CC)S(=O)(=O)c1ccc(S(=O)(=O)N2CCCC2)cc1`, the outcome was inactive and the cell number change is 4.33%.
`CCOC(=O)c1sc(NC(=O)c2cccs2)nc1C`: the “lipid storage change, negative = inhibition” value was -6.52% (inactive) and the cell number change was 7.32%.
Consider `O=c1c2ccccc2c(-c2ccccc2)nn1-c1ccccn1`, for which the result was inactive.
As for `C/C(CS(=O)(=O)c1ccccc1)=N\O`, the “lipid storage change, negative = inhibition” value was -23.4% (inactive) and the cell number change was -17.1%.
With `COC(=O)C(NC(=O)c1ccccc1Cl)(Nc1ncc(S(=O)(=O)c2ccc([N+](=O)[O-])cc2)s1)C(F)(F)F` (stereo not given), the Potency was 20.6 µM (active) and the cell number change was 9.68%.
For `COc1ccc(C(=O)NCCCCNC(=O)c2ccc(OC)c(OC)c2)cc1OC`, the “lipid storage change, negative = inhibition” value is 17.3% (inactive) and the cell number change was 11.4%.
As to `COc1ccccc1OCC(=O)Nc1ccc(N2CCOCC2)cc1N1CCOCC1`, the “lipid storage change, negative = inhibition” value was -21.3% (inactive) and the cell number change was 2.71%.
For the molecule `CN(Cc1ccccc1)C(=O)COc1ccc(N(C)S(=O)(=O)c2ccc(F)cc2)cc1`, the “lipid storage change, negative = inhibition” value was -2.56% (inactive) and the cell number change is -1.11%.
Regarding `NC(=O)Nc1ccc(C(=O)OCC(=O)N2CCCC2=O)cc1`, the molecule was called inactive and the cell number change is -27.9%.
`Oc1ccc2ccccc2c1C=Nc1ccc(N2CCOCC2)cc1`: the result was inactive.
On to `O=C(Nc1ccc(C(F)(F)F)cc1)c1cccc(-n2cnnn2)c1`, for which the “lipid storage change, negative = inhibition” value is 19% (inactive) and the cell number change came out at 8.84%.
Take `CCOc1ccc(NC(=O)C2CCCN(S(=O)(=O)c3ccc4[nH]c(=O)ccc4c3)C2)cc1` (stereo not given): the Potency is 20.6 µM (active) and the cell number change was 23.6%.
Consider `COc1ccc(/C=C/C(=O)NCCc2nc3ccccc3[nH]2)cc1`, for which the “lipid storage change, negative = inhibition” value is -0.312% (inactive) and the cell number change turned out to be -8.48%.
On the same counts, the results for `Cc1oc(C(=O)O)cc1COc1cccc2ccccc12` are 16.2% (inactive) and 16.3%.
In the case of `Cc1ccccc1NC(=O)CSc1ccc(-c2ccco2)nn1`, the “lipid storage change, negative = inhibition” value is 6.34% (inactive) and the cell number change is -9.57%.
In the case of `CC1CC(C)CN(S(=O)(=O)c2ccc(NC(=O)CN3C(=O)NC(C)(c4ccccc4)C3=O)cc2)C1` (stereo not given), the molecule was called inactive and the cell number change worked out at 3.59%.
As for `CN=C(Nc1ccc(C(=O)OC)s1)c1ccccc1`, the “lipid storage change, negative = inhibition” value is 12.5% (inactive).
Same read-out and setting: as for `COc1ccc(Br)cc1S(=O)(=O)NCCCN1CCOCC1`, the figure is 12.5% (inactive).
Consider `Cc1cccc(C)c1NC(=O)Cn1c(=O)n(CCCC(=O)NC2CCN(Cc3ccccc3)CC2)c(=O)c2ccccc21`, for which the Potency was 4.11 µM (active) and the cell number change was found to be -10.3%.
Turning to `CN1CCN(NC(=O)c2ccc(S(=O)(=O)N3CC4(C)CC3CC(C)(C)C4)cc2)CC1` (stereo not given), the “lipid storage change, negative = inhibition” value is -1.05% (inactive) and the cell number change stood at 3.86%.
On the same counts, the results for `Cc1cccc(CSc2nnc([C@@H]3CCCN3C(=O)OC(C)(C)C)o2)c1` are 0.387% (inactive) and 6.08%.
In the case of `Cc1ccc(OCC(=O)OCC(=O)Nc2sccc2C(N)=O)cc1C`, the “lipid storage change, negative = inhibition” value was 4.32% (inactive) and the cell number change was -3.96%.
As to `CCN(CC(=O)Nc1ccc(OC)cc1)C(=O)CCS(=O)(=O)c1ccc(C)cc1`, the “lipid storage change, negative = inhibition” value is -1.53% (inactive) and the cell number change was 4.09%.
With `COc1ccc(S(=O)Cc2ccc(C(=O)NC3CC3)o2)cc1` (stereo not given), the “lipid storage change, negative = inhibition” value is 12% (inactive) and the cell number change is 13.8%.
As for `CC(C)(C)Cc1nnc(NS(=O)(=O)c2ccc(F)cc2)s1`, the Potency is 0.0517 µM (active) and the cell number change amounted to -2.36%.
As for `COc1ccc(S(=O)(=O)N(C)c2ccc(C(N)=O)cc2)cc1`, the Potency is 18.4 µM (active).
For the molecule `Cc1ccc(S(=O)(=O)N/N=C\C=C\c2ccccc2)cc1`, the molecule was called inactive.
Regarding `COc1ccc(NC(=O)CSc2nnnn2C2CCCC2)cc1`, the “lipid storage change, negative = inhibition” value was 15% (inactive) and the cell number change was 9.25%.
In the case of `Cn1c2ccccc2c(=O)c2cc(C#Cc3ccccn3)ccc21`, the molecule was called inactive and the cell number change is -13.6%.
With `CCn1c(=O)c2sccc2n2c(CCCC(=O)NC3CCN(Cc4ccccc4)CC3)nnc12`, the “lipid storage change, negative = inhibition” value was -11.5% (inactive).
